This is a sample that favours compounds with a hit; in the whole collection about 2.7% have one here.
SENP7 block: inhibitors of human SENP7 protease; Q9BQF6; recombinant SENP7, Z-RLRGG-aminoluciferin luminescence, 40 min; inhibition, % at 5 µM; hit rate 1.5% among 330,000; AID 434973;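 active = inhibition above about 50% at the single test dose, limit read from the data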;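 note: plate controls were DMSO with enzyme for no effect and no enzyme buffer wells for full effect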
Target sequence (Q9BQF6 706-1050 limits assumed): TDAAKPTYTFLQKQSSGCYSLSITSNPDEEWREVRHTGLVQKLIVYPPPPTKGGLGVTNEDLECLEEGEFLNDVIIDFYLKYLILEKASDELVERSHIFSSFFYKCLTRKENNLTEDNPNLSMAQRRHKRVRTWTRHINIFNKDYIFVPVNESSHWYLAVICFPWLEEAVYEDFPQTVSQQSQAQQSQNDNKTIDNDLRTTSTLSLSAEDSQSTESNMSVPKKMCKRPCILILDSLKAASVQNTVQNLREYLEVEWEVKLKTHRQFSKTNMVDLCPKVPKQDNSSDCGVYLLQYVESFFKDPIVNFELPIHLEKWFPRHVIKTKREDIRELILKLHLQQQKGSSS
HSP90 refold inh: inhibitors of HSP90 luciferase refolding in rabbit reticulocyte lysate; inhibition, % at 5.6 µM; luciferase refolding luminescence, 3 h; hit rate 0.91% among 290,000;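 active = inhibition above the screen-wide mean plus 3 SD, computed separately per campaign, cut at about 16% in these data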;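 note: 0% = DMSO wells and 100% = 60 µM geldanamycin wells; inhibitors lower the luminescence because luciferase stays unfolded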
SENP6 inh: SENP6 protease inhibition. Q9GZR1. Recombinant SENP6 catalytic domain, aminoluciferin luminescence. inhibition, % at 10 µM. hit rate 1.8% among 330,000;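 active = inhibition above about 50% at the single tested dose, limit read from the data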;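 note: plate controls were DMSO wells with enzyme for no effect and DMSO wells lacking enzyme for full effect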
SENP8 block-1: blocks the human protease SENP8 | hit rate 1.2% among 330,000 | Q96LD8 | inhibition, % at 10 µM | purified SENP8, Z-RLRGG-aminoluciferin cleavage, luminescence; in the data active = inhibition above about 50%
SENP8 block-2: inhibitors of human SENP8 protease; inhibition, % at 20 µM; AID 602440; hit rate 0.64% among 360,000; recombinant SENP8, Nedd8 substrate fluorescence; Q96LD8; in the data active = inhibition mostly above about 40%, no sharp cut-off; inactive = mostly below about 27%
SENP8 conf: human SENP8 inhibition, confirmed | AID 488912 | Recombinant SENP8, Z-RLRGG-aminoluciferin luminescence, 60 min | shares compounds with SENP7 block | inhibition, % at 12.5 µM | hit rate 40% among 6,200;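 active = mean inhibition across replicates above about 50%, limit read from the data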
SENP6 confirm: confirmation of human SENP6 protease inhibitors | recombinant SENP6, Z-RLRGG-aminoluciferin luminescence | inhibition, % at 12.5 µM | hit rate 58% among 6,200 | shares compounds with SENP7 block
SENP7 confirm: human SENP7 inhibition, confirmed; shares compounds with SENP7 block; recombinant SENP7, Z-RLRGG-aminoluciferin luminescence, 40 min; inhibition, % at 12.5 µM; hit rate 69% among 6,200; AID 488917
Casp3 SENP sel: selectivity test for SENP inhibitors: human caspase-3 inhibition | shares compounds with SENP7 block | purified caspase-3, Z-DEVD-aminoluciferin luminescence, 60 min | inhibition, % at 12.5 µM | hit rate 60% among 6,200 | AID 488918;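 active = mean inhibition above about 50%, limit read from the data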;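 note: plate controls were enzyme with DMSO for no effect and wells without caspase-3 for full effect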
Target sequence (P42574 28-227 limits assumed): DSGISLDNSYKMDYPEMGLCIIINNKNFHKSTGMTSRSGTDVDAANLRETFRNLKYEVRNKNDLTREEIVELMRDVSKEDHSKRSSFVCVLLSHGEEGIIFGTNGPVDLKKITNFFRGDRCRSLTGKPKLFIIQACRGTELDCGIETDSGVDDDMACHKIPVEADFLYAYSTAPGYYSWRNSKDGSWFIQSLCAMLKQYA
SENP luc ctr: counter-screen for SENP inhibitors: luminescence interference | AID 488919 | Pre-incubated SENP8/Z-RLRGG-aminoluciferin, luciferase luminescence interference | shares compounds with SENP7 block | hit rate 39% among 6,200 | inhibition, % at 12.5 µM;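 active = mean inhibition above about 50% when retested at one dose, limit read from the data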;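 note: plate controls were DMSO wells with completed reaction for no effect and substrate without enzyme for full effect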
Starred values were filed as active, the others as inactive; / = no result shown.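 Rule for the calls, unless noted: active = mean inhibition above about 50% in the one-dose retest (limit read from the data); inactive = the rest.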

SMILES	SENP7 block	HSP90 refold inh	SENP6 inh	SENP8 block-1	SENP8 block-2	SENP8 conf	SENP6 confirm	SENP7 confirm	Casp3 SENP sel	SENP luc ctr
Cc1ccc(C2CCN(C(=O)Nc3ccc(F)cc3)C2)cc1 (configuration not stated)	3.8	-6.8	60.9*	-5.0	12.4	9.4	1.3	13.0	17.7	12.2
Clc1nccnc1N/N=C/c1ccc(Br)cc1	97.9*	0.6	95.7*	94.1*	-204.1	97.2*	97.7*	102.3*	96.8*	96.1*
Cc1occc1C(=O)Nc1ccc2c(c1)OCCO2	84.3*	-0.3	89.2*	72.5*	8.3	11.1	77.7*	95.0*	90.3*	76.1*
O=S(=O)(Nc1ccc(-c2nc3cccnc3s2)cc1)c1cccs1	29.3	5.3	64.9*	22.5	-393.4	21.4	13.7	18.7	31.1	6.4
COc1cc(NC(=O)c2ccccc2Cl)c2ncccc2c1	1.0	3.5	0.1	-6.2	-5.6	/	/	/	/	/
COc1ccc(S(=O)(=O)Nc2cc(Sc3ncn[nH]3)c(O)cc2C)cc1	-4.7	/	-8.8	10.6	17.1	/	/	/	/	/
N/C(Cc1ccc(Cl)cc1Cl)=N\OC(=O)c1ccccc1	-2.4	-1.8	-5.2	-4.0	10.2	/	/	/	/	/
O=c1c(C(c2ccc(Cl)cc2)c2c(O)nc3n(c2=O)CCCS3)c(O)nc2n1CCCS2	-9.3	1.8	-14.9	-15.3	13.8	/	/	/	/	/
Cn1c(=O)[nH]c(=O)c2c1nc(N1CCCCCC1)n2CCCSc1nc2ccccc2o1	-1.2	-0.5	-9.5	-6.0	0.3	/	/	/	/	/
Cc1ccc(C)c(-c2nc3cc(N)ccc3o2)c1	17.1	0.6	55.1*	29.6	-412.6	26.6	27.3	69.2*	25.6	50.0*
O=C1C2C3C=CC(CC3)C2C(=O)N1/N=C/c1ccc(O)c(O)c1 (configuration not stated)	4.1	-4.8	-8.3	-11.3	21.9	/	/	/	/	/
COc1ccc2nc(NC(=O)c3ccccc3C(=O)O)sc2c1	-7.5	-1.9	-18.9	-1.1	9.5	/	/	/	/	/
Fc1cc(F)c2nc(N3CCCCC3)sc2c1	74.6*	-2.5	36.1	61.2*	10.2	10.9	74.9*	95.3*	71.7*	20.0
Cc1cc(C(=O)Nc2ccc3c(c2)OCCO3)c(C)o1	51.3*	2.2	-40.2	31.9	13.5	46.0	47.2	83.7*	81.4*	67.4*
O=S(=O)(/N=C(/Nc1nc2ccccc2s1)c1ccccc1)c1ccccc1	14.9	/	71.7*	60.1*	-8.0	0.6	6.6	8.7	11.9	22.8
CCOc1ccccc1CNS(=O)(=O)c1ccc2c(c1)oc(=O)n2C	0.3	0.3	-8.6	7.1	-1.4	/	/	/	/	/
CC1(C)CC(=O)c2c(O)cc(OCc3ccc(Br)cc3)cc2O1	2.5	5.4	9.1	-1.7	-1.7	/	/	/	/	/
CC(=O)Oc1ccc(/C=C2/Oc3ccccc3C2=O)cc1	78.3*	3.6	87.2*	83.1*	-85.5	39.5	61.4*	44.3	70.8*	32.6
CCC(=O)Nc1nc2ccc(S(C)(=O)=O)cc2s1	-6.0	-3.9	-16.3	2.9	12.8	/	/	/	/	/
O=S(=O)(NCc1ccncc1)c1ccc(F)c(F)c1	/	/	/	/	10.6	/	/	/	/	/
Nc1ccc(-c2nnc(-c3ccc(N)cc3)o2)cc1	7.1	-3.3	1.4	-10.7	-301.7	/	/	/	/	/
Cc1nn2cc(-c3ccccc3)nc2s1	-2.9	7.0	72.2*	76.4*	9.3	76.7*	81.0*	96.8*	91.3*	71.0*
COc1ccc(-c2nnc(SCc3ccccc3F)o2)cc1	67.1*	5.2	69.2*	53.3*	14.8	68.3*	70.0*	89.2*	48.7	50.6*
COc1ccc(C(CC(=O)c2ccc(O)cc2)S(=O)(=O)c2ccc(C)cc2)cc1 (configuration not stated)	55.2*	3.2	49.7	27.6	4.8	52.0*	22.3	69.3*	18.3	58.3*
CC1(C(=O)O)CCN1C(=O)c1cccc(OC(F)(F)F)c1 (configuration not stated)	/	/	/	/	17.6	/	/	/	/	/
SMILES	SENP7 block	HSP90 refold inh	SENP6 inh	SENP8 block-1	SENP8 block-2	SENP8 conf	SENP6 confirm	SENP7 confirm	Casp3 SENP sel	SENP luc ctr
Cc1ccc(S(=O)(=O)NCCC(=O)NCCc2ccccc2)cc1	/	/	/	/	12.8	/	/	/	/	/
O=C1/C(=C/c2cccs2)COc2ccccc21	83.2*	-7.5	97.7*	80.9*	10.4	85.9*	91.8*	90.3*	68.8*	94.0*
CCc1ccc2oc(-c3ccc(OC)cc3)cc(=Nc3c(C)n(C)n(-c4ccccc4)c3=O)c2c1	98.7*	10.7	96.6*	84.5*	-447.7	22.9	20.0	15.6	48.2	19.8
Oc1[nH]c2ccccc2c1N=Nc1nncc2ccccc12	73.8*	-2.8	72.2*	41.8	-35.3	49.2	48.4	72.1*	76.4*	58.3*
COc1cc(C(=O)Nc2sc3c(c2C#N)CCN(C(C)=O)C3)cc(OC)c1OC	10.7	0.7	17.8	11.2	-388.4	/	/	/	/	/
CCOc1ccc(C(=O)N[C@H](C(=O)NC2CCCCC2)C(C)C)cc1	/	/	/	/	17.6	/	/	/	/	/
Cc1ccc(NC(=S)Nc2cccc3cnccc23)cc1	70.1*	4.9	92.0*	86.8*	-110.1	-3.1	24.6	4.1	7.0	8.9
O=c1[nH]c(N2CCOCC2)cc2ccccc12	95.8*	/	91.3*	87.1*	-498.4	45.6	75.9*	60.9*	37.0	7.4
Cc1ncoc1C(=O)Nc1ccc(Oc2ccccc2)cc1	56.0*	-0.8	62.1*	32.2	11.9	51.0*	45.6	78.4*	44.3	61.6*
NC(=O)c1ccccc1NC(=O)/C=C/c1c(Cl)cccc1Cl	45.2	0.6	52.5*	-6.9	3.2	-14.1	-8.1	86.0*	41.7	3.9
C/C(=N\NC(=O)c1cc(Br)ccc1O)c1ccccn1	55.5*	-4.9	86.8*	77.8*	-88.2	40.6	84.8*	84.4*	91.4*	28.9
CCCN(CCC)C(=S)NC(=O)c1ccc(Cl)cc1Cl	-9.1	2.0	-18.7	-1.8	13.9	/	/	/	/	/
CCc1ccc(OC(=O)Nc2ccccc2)cc1	37.6	-2.9	86.2*	78.1*	4.5	91.1*	90.8*	98.5*	82.3*	78.3*
Cn1c(CNc2ccc(Br)cc2)nc2ccccc21	71.6*	-4.2	69.6*	59.0*	9.0	-3.4	63.4*	86.6*	62.7*	70.1*

Screening results as filed in PubChem BioAssay.
